Screening data from PubChem BioAssay.
CF NFkB block: inhibitors of PAF-induced NF-kB signaling, primary screen, cell-based, GFP fluorescence, uHTS. inhibition, % at 5 µM. 360,000 compounds, 0.86% hits. KKLEB NF-kB-GFP reporter, GFP fluorescence overnight;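 active = at least 50% inhibition at 5 µM, scaled per plate between neutral and stimulator controls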;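 note: PAF is a Pseudomonas aeruginosa culture filtrate used as stimulus; plate controls were PAF-stimulated DMSO wells for no effect and unstimulated DMSO wells for full effect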
KKLEB tox: cytotoxicity in KKLEB CF airway cells, primary screen, cytotoxicity control for CF NF-kB inhibitor project, cell-based, uHTS, fluorescence assay plates | KKLEB CF airway cells viability, ATPlite luminescence, overnight; hits give low values; cells stimulated with P. aeruginosa culture filtrate | activity change (cytotoxicity), % at 5 µM | 360,000 compounds, 0.36% hits | AID 602141, 2011;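 active = corrected activity change at or below -50% at 5 µM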
HIF-2a inh: HIF-2a reporter inhibitors, primary screen, luminescence, 786-0 RCC cells. 360,000 compounds, 0.72% hits. AID 624352, 2012. inhibition, % at 18.8 µM. 786-0 RCC cells HIF-2a reporter, luciferase luminescence, overnight;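 active = inhibition of the luminescence signal of 40% or more relative to plate controls, in a single-dose primary screen at 18.75 µM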
TWEAK-Fn14 inh: inhibitors of TWEAK-Fn14 signaling, primary screen, luciferase reporter cells, uHTS | TWEAK-stimulated Fn14 reporter cells, luciferase luminescence, 8 h | inhibition, % at 10 µM | 360,000 compounds, 2% hits | AID 1159606, 2016; in the data active = inhibition above about 50%
Peg3 prom inh: Peg3 promoter-driven luciferase inhibitors, primary screen, cell-based, HeLa, luciferase luminescence; HeLa PEG-Prom luciferase reporter, overnight; 360,000 compounds, 1.7% hits; inhibition, % at 20 µM;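 active = inhibition of at least 50% at 20 µM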
TROY NFkB inh: inhibitors of TROY-driven NF-kB signaling, primary screen, Q293 LMP1-TROYcd cells, NF-kB luciferase, uHTS. inhibition, % at 10 µM. AID 1347056, 2019. Q293 LMP1-TROYcd NF-kB luciferase reporter, 4 h. 360,000 compounds, 0.98% hits;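 active = compounds whose plate-normalised and pattern-corrected inhibition of the luciferase reporter signal at the single screening dose is 50% or more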
Active calls of the source: *; . = not tested or not shown. Rows were chosen to be rich in hits. Some 4% of all compounds tested hit in one or more screens of this group.

SMILES	CF NFkB block	KKLEB tox	HIF-2a inh	TWEAK-Fn14 inh	Peg3 prom inh	TROY NFkB inh
CCN(CC)c1ccc(N=Cc2c(O)n(CCc3ccc(OC)c(OC)c3)c(=O)[nH]c2=O)cc1	3.4	-6.2	5.7	51.8*	68.6*	37.5
Cc1nc2cc(OC(=O)N(C)Cc3cccc(-c4ccncc4)c3)ccc2s1	.	.	-26.0	92.9*	.	66.1*
Cc1cccc(CN2CCN(C(=O)Cc3ccccc3)CC2)c1	0.7	1.0	17.5	-10.0	18.3	-5.9
CC12CC[C@H]3[C@@H](CCC4(O)C[C@H](O)CCC34/C=N/NC(=O)c3ccccc3[N+](=O)[O-])C1(O)CCC2C1=CC(=O)OC1 (stereo partly specified)	4.0	11.2	21.9	3.6	66.7*	13.4
C[C@]12CCC3[C@@H](CCC4=CC(=O)CC[C@@]43C=O)C1CCC2=O (stereo partly specified)	-18.7	3.9	7.9	-18.3	8.9	-6.3
CCCCCCCSc1cc(OC)c(CCN(C)C)cc1OC	4.8	-5.1	5.6	-35.4	103.5*	-4.4
Oc1ccc(O)c2c1C1(Cl)C(Cl)=C(Cl)C2(Cl)C1(Cl)Cl	43.8	-12.4	25.0	42.7	61.1*	51.7*
CC(C)c1oc(=O)cc2c1[C@@H](O)[C@H]1OC(=O)[C@@]3(C)C[C@@H](O)[C@@H](O)[C@@]2(C)C13 (stereo partly specified)	18.5	1.8	38.8	87.6*	90.7*	38.4
COCCNC(=O)c1c(N)n(CCC(C)C)c2nc3ccccc3nc12	-23.3	13.6	8.7	35.0	27.7	73.4*
COCCCNC(=O)c1c(NC(=O)c2ccco2)n(Cc2ccccc2)c2nc3ccccc3nc12	26.5	-11.7	7.9	14.1	27.4	.
OCC1OC(n2cnc3cc(Cl)c(Cl)cc32)C(O)C1O (stereo unspecified)	28.5	-11.3	6.8	21.4	7.9	53.8*
CN(Cc1cccc(-c2ccncc2)c1)C(=O)Oc1ccccc1Cl	.	.	-32.2	74.8*	.	48.5
COc1ccc(CCn2c(O)c(C=Nc3ccc(F)cc3)c(=O)[nH]c2=O)cc1OC	-8.7	2.3	21.1	-5.3	15.7	34.9
O=C(/C=C/c1ccc2c(c1)OCO2)c1c(O)n(CCC2=CCCCC2)c(=O)[nH]c1=O	-22.0	-3.2	19.2	51.4*	20.7	19.0
CCOC(=O)[C@]12Cc3cc(Cl)ccc3[C@H]1N(C1CCCCC1)C(=O)c1cc(OC)ccc12	.	.	89.0*	101.9*	.	63.1*
COc1ccc(-n2nc(C(=O)NCC(=O)N3CCC4(CC3)OCCO4)c3ccccc3c2=O)cc1OC	-1.9	-1.8	-96.0	-23.4	-131.1	-15.3
CC(C)c1ccc(C(c2c(O)c3ccccc3oc2=O)c2c(O)c3ccccc3oc2=O)cc1	23.9	2.6	6.4	27.9	19.0	68.5*
Cc1ncoc1C(=O)NCC1=C(c2ccc(S(C)(=O)=O)cc2)C[C@@H]2CC[C@H]1N2CCOc1ccccc1	-12.8	-1.5	4.9	-1.1	-7.8	-2.9
COc1cc(OC)c(OC)cc1CN1CCN(C(=O)Cc2ccccc2)CC1	-2.1	-11.9	17.6	96.6*	8.0	5.4
CCOP(=O)(OCC)C(O)c1ccc(OC)cc1 (stereo unspecified)	6.3	3.2	15.7	-7.4	12.3	5.0
O=S(=O)(c1ccc(Cl)cc1)N1Cc2ccccc2-n2nncc2C1	6.2	0.6	-13.3	1.4	8.7	-5.6
CCCCCn1c(=O)c(C(=O)Nc2ccccc2S(N)(=O)=O)c(O)c2ccccc21	0.9	-17.1	7.5	59.0*	24.8	36.2
COc1cccc(C(=O)N2CCC3(CC2)OCCO3)c1	-8.9	-6.2	7.8	17.5	10.4	1.7
Cc1ccc(C(=O)C2CN3CCC2CC3)cc1 (stereo unspecified)	-7.1	16.2	8.9	84.4*	33.1	.
CC12CC[C@H]3[C@@H](CCC4(O)C[C@H](O)CCC34/C=N/NC(=O)Cc3ccccc3)C1(O)CCC2C1=CC(=O)OC1 (stereo partly specified)	8.7	5.0	2.2	-12.0	18.8	7.4
SMILES	CF NFkB block	KKLEB tox	HIF-2a inh	TWEAK-Fn14 inh	Peg3 prom inh	TROY NFkB inh
O=[N+]([O-])c1cnc[nH]1	-10.2	14.1	-1.1	5.3	-2.8	-5.4
Brc1cccc(CNCCc2ccc3c(c2)OCO3)c1	-11.7	1.1	-4.4	-12.1	-42.2	-9.9
CCOC(=O)[C@]12Cc3cc(Cl)ccc3[C@H]1N(C)C(=O)c1cc(OC)ccc12	.	.	28.3	5.7	.	27.0
CCC(=O)OC1CCC2C3CCC4CC(=O)C=CC4(C)C3CCC12C (stereo unspecified)	12.9	2.9	24.8	6.4	45.9	0.1
CC(C)CCn1c(N)c(C(=O)NCc2cccs2)c2nc3ccccc3nc21	-4.0	13.8	0.2	63.1*	24.9	67.8*
NC(Cc1ccc(Cl)cc1)c1csc(Nc2ncccn2)n1 (stereo unspecified)	-15.8	-25.6	-17.6	57.9*	10.6	13.9
CS(=O)(=O)c1ccc(C2=C(CNC(=O)c3cccnc3)[C@H]3CC[C@@H](C2)N3Cc2ccccc2)cc1	4.7	-7.4	1.3	4.6	-15.7	-8.0
CCC1CN2CCc3cc(OC)c(OC)cc3C2CC1CC1NCCc2c1[nH]c1ccc(O)cc21 (stereo unspecified)	89.3*	-26.7	57.5*	99.1*	98.8*	84.8*
Cc1cc(OCC(=O)N[C@H](C(=O)O)c2ccccc2)c2c3c(c(=O)oc2c1)CCC3	9.9	-14.5	-0.1	-0.7	-0.3	17.3
CCN1/C(=C/C=C/C2=[N+](CC)c3ccccc3C2(C)C)C(C)(C)c2ccccc21	-84.8	-42.5	39.3*	81.6*	96.4*	66.2*
O=C1CC=C2C3CC4N(CCC45c4cc(O)c(O)cc4N1C25)CC3=CCBr (stereo unspecified)	12.5	-24.5	8.4	13.5	-2.6	-5.2
Nc1ccc(CC(N)c2csc(Nc3ncccn3)n2)cc1 (stereo unspecified)	1.0	-12.1	-133.5	-19.0	-112.8	-6.2
C=C1C(=O)O[C@@H]2C[C@@H](C)[C@@H]3C=CC(=O)[C@@]3(C)[C@@H](OC(=O)CC(=O)O[C@H]3[C@@H]4C(=C)C(=O)O[C@@H]4C[C@@H](C)[C@@H]4C=CC(=O)[C@]43C)[C@H]12	80.5*	-36.6	97.4*	105.3*	105.1*	89.3*
CCCCCn1c(NC(=O)c2ccco2)c(C(=O)OCC)c2nc3ccccc3nc21	-2.1	13.7	5.3	81.1*	22.0	61.6*
Cc1cccc(-c2nc3ccc(C(=O)N4CCC5(CC4)OCCO5)cc3nc2-c2cccc(C)c2)c1	18.2	-5.8	8.7	-9.0	56.3*	8.3
CC1=Nc2ccccc2/C1=C/c1c(O)[nH]c(=O)[nH]c1=O	-3.8	-6.2	25.1	8.2	9.7	1.5
Cc1cc(OCC(=O)N2CCC(C(=O)O)(c3ccccc3)CC2)c2c(C)c(C)c(=O)oc2c1	-17.5	-9.8	-4.6	0.8	12.5	4.6
